According to PubChem BioAssay AID1159580 (chemical genetic matrix, 2015):
The whole screen tested about 5,500 compounds, of which about 2,000 (36%) were called active. Inconclusive results (about 18%) are left out. Cut-off read from the data, not from the text of the source: active = normalized growth mostly below about 0.91 (no sharp cut-off); inconclusive = no clear call, values can overlap the other calls; inactive = mostly above about 0.92. Some of the results follow.

Experiment: chemical genetic growth profiling, strain panel (AID 1159580);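 note: tested at 20 µM; growth read once vehicle control cultures reached saturation at 30 °C; 1 = growth at the plate median or of vehicle wells; lower values mean less growth of the strain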
Settings: S. cerevisiae deletion strains, growth OD

Measured: normalized growth

COC1=C(OC)C(=O)C(CCCCCCCCCCO)=C(C)C1=O
inactive: locus YHR030C, strain SLT2, active compounds read low 0.964 | locus YHR079C, strain IRE1, active compounds read low 0.937 | locus YJL095W, strain BCK1, active compounds read low 0.982 | locus YJR066W, strain TOR1, active compounds read low 0.934 | locus YLR113W, strain HOG1, active compounds read low 0.922 | locus YNL183C, strain NPR1, active compounds read low 0.92 | locus YOR231W, strain MKK1, active compounds read low 0.972 | locus YPL256C, strain CLN2, active compounds read low 0.964
